# From PubChem BioAssay AID758 (NMMLSC, 2007)
# About 110 (0.058%) of roughly 190,000 compounds were called active. Inconclusive results (about 2%) are left out. This is one part of a sample in which actives are shown more often than they occur.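 Rule for the calls: active = fluorescent GTP binding to Rab7 beads changed by at least 20 points from the 100% baseline, either direction, mostly lower; inconclusive = compound itself probably fluorescent, or too few beads counted; inactive = the rest.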
# Tested on: Rab7 GTPase wild type (dog), Bodipy-FL-GTP binding
# Experiment: modulators of GTP binding to Rab7, primary screen, biochemical, wildtype, multiplex bead flow cytometry (AID 758);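 note: median green fluorescence of bound Bodipy-FL-GTP per Rab7 bead population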
# Conditions: GST-Rab7 beads, fluorescent GTP binding, at 10 µM, actives lie on both sides, untreated = 100%, excess cold GTP = 0%
row,Structure (SMILES),GTP binding activity (percent of control)
1,CCOC(=O)c1ccc(N2C(=O)CC(N3CCN(C(=O)c4ccccc4)CC3)C2=O)cc1 (configuration not stated),97% (inactive)
2,CCC(C)(C)NC(=O)CN(Cc1cccs1)C(=O)CNS(=O)(=O)c1ccc(F)cc1,98% (inactive)
3,O=C(COC(=O)c1ccccn1)Nc1cccc2ccccc12,108% (inactive)
4,O=[N+]([O-])c1ccc2[nH]c3c(c2c1)CCCC3O (configuration not stated),103% (inactive)
5,CCCNC(=O)c1c(Cl)cnn1-c1ccc(C)cc1,96% (inactive)
6,CC1COc2ccccc2N1S(=O)(=O)c1ccccc1 (configuration not stated),95% (inactive)
7,COCCCNc1nc2c(-c3cccc(C(F)(F)F)c3)nnn2c2ccccc12,105% (inactive)
8,COc1ccc(C(=O)NNc2cc(C)nc(NNC(=O)c3ccc(OC)cc3)n2)cc1,102% (inactive)
9,CCOC(=O)CNC(=O)CSc1ccc2nnc(-c3cccnc3)n2n1,96% (inactive)
10,Cc1ccc(-c2cc(C(F)(F)F)n3ncc(C(=O)N4CCCCC4c4cccnc4)c3n2)cc1 (configuration not stated),97% (inactive)
11,CCCCCC1CCC(c2nnc(SCC(C)=O)o2)CC1 (configuration not stated),104% (inactive)
12,O=C(Nc1ccccc1F)c1ccccc1-c1ccc(C(F)(F)F)cc1,103% (inactive)
13,NC(N)=N/N=C/c1ccc(Cl)c([N+](=O)[O-])c1,103% (inactive)
14,O=C(c1cccc(S(=O)(=O)N2CCCC2)c1)N(Cc1ccco1)C1CCS(=O)(=O)C1 (configuration not stated),97% (inactive)
15,Cc1c(-c2cccc(Cl)c2)nc2ccccc2c1C(=O)OCC(=O)N(C)C1CCS(=O)(=O)C1 (configuration not stated),105% (inactive)
16,O=C(Nc1ccc(Br)cn1)c1ccc([N+](=O)[O-])cc1Cl,98% (inactive)
17,CCCNS(=O)(=O)c1ccc(CCC(=O)N2CCCC2)cc1,104% (inactive)
18,COCCN(CCOC)S(=O)(=O)c1ccc(C(=O)Nc2nc3c(s2)CCc2ccccc2-3)cc1,99% (inactive)
19,Cc1ccc(C2CCN(C(=S)Nc3cccc(Cl)c3)C2)cc1 (configuration not stated),101% (inactive)
20,CN(C)c1nc(N)nc(Cn2nnc(-c3ccc(C(F)(F)F)cc3)n2)n1,104% (inactive)
21,Cc1ccc(N2C(=O)C(CC(=O)Nc3cccc(F)c3)N(CCc3ccncc3)C2=O)cc1 (configuration not stated),97% (inactive)

row,Structure (SMILES),GTP binding activity (percent of control)
1,CC1CCN(S(=O)(=O)c2ccc(S(=O)(=O)NCc3cccnc3)cc2)CC1,98% (inactive)
2,Cc1ccccc1NS(=O)(=O)CCCCC(Cl)(Cl)Cl,96% (inactive)
3,Cc1cccc(N2CCN(c3ccc(NC(=O)/C=C\C(=O)O)cc3)CC2)c1,97% (inactive)
4,COc1cccc(CN(C)CC(=O)Nc2ccccc2C(=O)Nc2ccccc2)c1,105% (inactive)
5,Cc1ccc(NC(=O)C2(N3CCC3=O)CCCCC2)cc1,105% (inactive)
6,C/C(CCc1ccccc1)=N\NC(=O)c1ccc(CN2CCOCC2)cc1,103% (inactive)
7,Fc1cccc(CSc2nnc3ccc(-c4ccncc4)nn23)c1,94% (inactive)
8,Cn1cnnc1SCC(=O)Nc1ccc(N2CCOCC2)cc1,98% (inactive)
9,O=C(CSc1ccc([N+](=O)[O-])cn1)Nc1ccc(N2CCOCC2)cc1,95% (inactive)
10,C/C(=N\Nc1nc(N2CCOCC2)nc(N2CCOCC2)n1)c1ccc([N+](=O)[O-])cc1,96% (inactive)
11,S=C(Nc1ccc2c(c1)OCO2)N1CCCC1,104% (inactive)
12,COC(=O)c1ccc(CN2CCC(CO)(Cc3ccc(OC)cc3)CC2)cc1,103% (inactive)
13,O=C(NNC(=S)NCc1ccco1)C(c1ccccc1)c1ccccc1,105% (inactive)
14,COc1cc2[nH]c(=O)n(Cc3ccc(C(=O)NC4CCN(Cc5ccccc5)CC4)cc3)c(=O)c2cc1OC,104% (inactive)
15,O=C(CCNC(=O)c1ccc([N+](=O)[O-])cc1)Nc1ccccc1N1CCOCC1,96% (inactive)
16,COc1ccc(-c2nn(-c3ccccc3)cc2/C=C\C(=O)N2CCOCC2)cc1[N+](=O)[O-],93% (inactive)
17,Cc1ccc(C2NC(C(=O)O)CS2)cc1 (configuration not stated),103% (inactive)
18,O=C1CS(=O)CN1c1ccc(Oc2ccccc2)cc1 (configuration not stated),93% (inactive)
19,C=CCN(CC=C)S(=O)(=O)c1ccc(C(=O)Nc2nc3c(s2)CCc2ccccc2-3)cc1,27% (active)
20,COc1ccc(CNC(=O)COC(=O)/C=C/c2ccc(S(=O)(=O)N3CCOCC3)cc2)cc1,100% (inactive)
21,CCCCC(CC)CNC(=O)C(=O)C1C(=O)Nc2ccccc21 (configuration not stated),103% (inactive)
